In the library only some 4.8% were active in any assay of this set; here they are far more common.
IL-1B inflam inh – blocks inflammasome-driven IL-1 beta release; THP-1 LPS/ATP IL-1B secretion, AlphaLISA, 16 h; stronger effect = lower value; activity change, % at 57.5 µM; 360,000 compounds, 4.7% hits; AID 743279; in the data active = activity change below about -50%; inconclusive = mostly about -30% to -49%; note: % is set by controls: 0 for no effect and ±100 for the full control effect
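THP-1 cells pretreated 1 hr with compounds (up to 57.5 uM final), then stimulated with LPS (250 ng/mL final) plus ATP (1.25 mM final); secreted IL-1B measured by AlphaLISA after 16 hr, decreased signal indicating inhibition.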
ATXN2 expr inh – ATXN2 expression inhibition | HEK-293 ATXN2-luciferase reporter, luminescence, 24 h | Potency, µM (titrated, usually from 57 µM), for the others: at the top dose activity change, negative = inhibition, hits mostly inhibitors | 360,000 compounds, 0.72% hits | AID 1745845; note: potency is the fitted concentration of half-maximal effect; % is set by controls: 0 for no effect and ±100 for the full control effect; nearly all actives have a fitted effect of over 55% in size
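ATXN2-luciferase reporter cells (luciferase flanked by upstream and downstream ATXN2 gene portions) were treated 24 h at 37 °C with compounds at up to 57 uM. SteadyGlo luminescence gave expression; GF-AFC fluorescence gave viability.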
ATXN viability – cell viability loss in ATXN counter-screen; 400,000 compounds, 0.49% hits; Potency, µM (highest dose often 56.7 µM), hits mostly cytotoxic; S2 cells (HEK-293 line with an ATXN2-luciferase reporter) viability, CellTiter-Fluor protease fluorescence, 24 h; AID 651635; note: potency is the fitted concentration of half-maximal effect; nearly all actives have a fitted effect of over 40% in size
USP2a inh – blocks human ubiquitin-specific protease USP2a | AID 463254 | O75604 | 330,000 compounds, 0.01% hits | Potency, µM (series often up to 38.3 µM), inactives show at the top dose activity change, negative = inhibition, actives largely listed as inhibitors | USP2 core, Ub-CHOP2 coupled fluorogenic reporter, 485/531;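 note: potency is the fitted concentration of half-maximal effect; plate controls were DMSO wells for no effect and full inhibition by NEM control for full effect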
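Cell-free coupled assay: 10nM USP2 core preincubated 30min RT with compound in Tris-HCl pH 8.0/CaCl2/CHAPS buffer, then 25nM Ub-CHOP2 and 25nM reporter substrate; fluorescence (Ex 485/Em 531) read after 60min RT, normalized to NEM inhibition, concentration-response curves fitted.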
USP1 inh – blocks the human USP1/UAF1 deubiquitinase complex; Potency, µM (doses to about 57.1 µM), without a hit: at the top dose activity change, negative = inhibition, usual class: inhibitors; recombinant USP1/UAF1, Ub-Rhodamine cleavage fluorescence; O94782; AID 743255; 390,000 compounds, 0.23% hits; note: potency is the fitted concentration of half-maximal effect; % is set by controls: 0 for no effect and ±100 for the full control effect; nearly all actives have a fitted effect of over 60% in size
Target sequence (O94782 whole entry, looked up): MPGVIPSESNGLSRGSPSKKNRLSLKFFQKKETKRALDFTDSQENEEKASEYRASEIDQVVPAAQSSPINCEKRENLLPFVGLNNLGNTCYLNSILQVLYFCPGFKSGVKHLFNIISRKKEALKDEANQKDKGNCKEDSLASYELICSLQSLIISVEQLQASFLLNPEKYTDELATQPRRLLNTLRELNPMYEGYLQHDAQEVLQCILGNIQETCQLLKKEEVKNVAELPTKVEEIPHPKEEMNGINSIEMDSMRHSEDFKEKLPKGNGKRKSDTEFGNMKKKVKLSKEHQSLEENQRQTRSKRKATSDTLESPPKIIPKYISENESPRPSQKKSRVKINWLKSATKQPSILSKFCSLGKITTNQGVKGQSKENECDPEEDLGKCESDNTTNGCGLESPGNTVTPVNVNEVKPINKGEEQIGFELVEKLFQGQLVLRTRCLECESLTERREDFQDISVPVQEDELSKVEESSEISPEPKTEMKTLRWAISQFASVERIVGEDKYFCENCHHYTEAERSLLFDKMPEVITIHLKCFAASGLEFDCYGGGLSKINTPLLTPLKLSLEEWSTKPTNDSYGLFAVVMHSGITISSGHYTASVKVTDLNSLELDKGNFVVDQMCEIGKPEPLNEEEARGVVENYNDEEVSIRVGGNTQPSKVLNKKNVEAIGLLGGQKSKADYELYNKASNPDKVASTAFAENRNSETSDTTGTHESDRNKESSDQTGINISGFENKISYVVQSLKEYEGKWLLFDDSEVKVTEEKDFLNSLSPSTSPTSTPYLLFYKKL
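High-throughput fluorogenic screen: 1nM USP1/UAF1 complex, Ub-Rho substrate 150nM final, 50mM HEPES pH 7.8 with 0.5mM EDTA, 0.1 mg/ml BSA, 1mM TCEP and 0.01% Tween-20.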
Numbers without * were called inactive; i = inactive; ? = inconclusive; · = no result shown; [ ] = another dose, or the depositor's remark. Unless noted, calls come from the whole dose curve; as a rule, active = well fitted curve in the direction sought with a large enough effect; inconclusive = small, poorly fitted or top-dose-only effect, or another doubt; inactive = no such curve, though single readings can be large; an effect the other way counts as inactive or inconclusive.

SMILES	IL-1B inflam inh	ATXN2 expr inh	ATXN viability	USP2a inh	USP1 inh
NC(=O)C(C(=O)/C=C/c1ccc(Cl)cc1)=C1SCCS1	-99*	·	?	7%	-19%
COc1ccc(/C=C2\CCC(C3CCCC3)C2=O)cc1 (stereo not drawn)	0	94%	i	1%	-4%
Cc1cccc2nc(-c3cccnc3)c(NCCC(C)C)n12	-82*	-3%	i	5%	-18%
OC1(c2ccc(Cl)cc2)CCN(Cc2cn[nH]c2-c2ccc(F)cc2)CC1	?	-29%	i	2%	-8%
COc1ccccc1-c1cc(C(F)(F)F)nc(S(=O)(=O)CCCC(=O)Nc2cc(Br)ccc2O)n1	·	53%	i	·	-6%
Cc1c(C(=O)NCc2cccc(C(F)(F)F)c2)sc(=O)n1Cc1cccc(F)c1	-62*	0%	i	·	·
C[C@@]12C[C@@]3(O)O[C@@H](O1)[C@]1(COC(=O)c4ccccc4)[C@@H]3C[C@@]12O[C@@H]1O[C@H](CO)[C@@H](O)[C@H](O)[C@@H]1O	·	5%	·	·	·
COc1ccc(CNC(=O)c2cc3c(-c4ccc(Cl)cc4)nn(C)c3s2)cc1	·	·	·	·	6%
COc1cc(C)ccc1OCCSc1nc2ccc(NC(=O)c3cccs3)cc2s1	·	-16%	i	·	-26%
CS(=O)(=O)c1ccc(-c2cccc3c2OC(CNC(=O)c2ccnc(Cl)c2)C3)cc1 (stereo not drawn)	·	·	i	·	·
Cc1c(O)nc(SCC(=O)Nc2ccc(Cl)cc2Cl)n(-c2ccc(F)cc2)c1=O	·	·	·	·	-16%
O=S(=O)(c1cnc(Cl)c(Br)c1)N1CCCCCC1	-104*	-10%	i	0%	-4%
Cc1ccc(-c2nnc(NCc3ccccc3)c3ccccc23)cc1	-84*	3%	i	3%	-9%
CCc1nc(SCC(=O)NNC(=O)c2ccc(OC)cc2)c2ccccc2n1	-29	-10%[11.3 µM]	i	3%	?
Cc1ccsc1/C=C(\CC(=O)O)c1nc2ccccc2o1	24	11%	i	0%	-13%
CCCCc1c(Cc2cccc(F)c2)ncn1CCc1ccccc1OC	0	14µM*	18µM*	·	·
CCSC1=NC2(CCN(C(=O)NC3CCCCC3)CC2)N=C1c1ccc(OC)cc1	·	2%	i	·	-21%
CN(C)CCn1cnc2c(c1=N)C(c1ccccc1)c1ccc3ccccc3c1O2 (stereo not drawn)	-57*	?	·	-5%	-25%
CCn1nc(NS(=O)(=O)c2ccc([N+](=O)[O-])cc2)c2cc3ccccc3nc21	22	7%	i	1%	-23%
CC(C)c1c(C(=O)NCC2(N3CCOCC3)CCCC2)cnn1-c1nccc(-c2cccs2)n1	·	·	i	·	·
CCOC(=O)c1c[nH]c2c(C(F)(F)F)cccc2c1=O	14	5%	i	3%	-13%
O=C(NC(c1ccccc1)c1cnccn1)C1CCN(CCOc2ccc(Cl)cc2Cl)CC1 (stereo not drawn)	?	?	13µM*	·	·
COc1ccc(NC(=O)Nc2cccc(OC)c2)cc1	-75*	88%	i	·	-22%
Cc1ccc2nc(-c3cc(-c4ccccc4)no3)cn2c1	-16	3.5µM*	i	-1%	-8%
COc1ccc(C2C(C(C)=O)=C(C)N=c3s/c(=C\c4cc(C)n(C)c4C)c(=O)n32)c(OC)c1 (stereo not drawn)	-3	-23%	i	16%	18µM*
SMILES	IL-1B inflam inh	ATXN2 expr inh	ATXN viability	USP2a inh	USP1 inh
Cc1ccc(CN2CCOc3ccc(CN4CCN(CCO)CC4)cc3C2)s1	·	·	i	·	·
CSc1ccc(NC(=O)C2(C)CCN2C(=O)c2sccc2C)cc1 (stereo not drawn)	-71*	-6%	i	·	·
O=C(O)CCCC[P+](c1ccccc1)(c1ccccc1)c1ccccc1	·	10%	i	·	·
CN1CCN(c2ncnc3c2ncn3[C@H]2CN(Cc3ccc(F)cc3)C[C@@H](CO)O2)CC1	21	8%	i	·	·
CCN(CC)S(=O)(=O)c1ccc(C(O)=C(C#N)c2nc3ccccc3n2C)cc1	-72*	?	?	·	-24%
Cn1c2ccccc2c2ccc3c(c21)C(=O)C=CC3=O	?	?	6µM*	·	?
O=C1C=C(Nc2ccccc2O)c2ccccc2C1=O	-90*	14µM*	?	2%	18µM*
Cc1cccc(CN2CCN(C(=O)CCl)CC2)c1	-106*	?	·	4%	-11%
CC(O)CNCCOc1ccccc1OCc1ccccc1 (stereo not drawn)	-13	?	i	0%	-17%
O=C(c1ccccc1)c1ccc(-n2cnnc2)c([N+](=O)[O-])c1	-78*	-6%	i	2%	3%
COCCCNc1ccn2nc(-c3ccc(OCc4ccccc4)cc3)cc2n1	20	-9%	?	·	·
COc1ccccc1CNC(=O)CCNS(=O)(=O)/C=C/c1ccc(C)cc1	-55*	-16%	i	-3%	?
CCOc1ccc(N/C(C)=C/C(=O)c2ccc3c(c2)OCCO3)cc1	-77*	55%	i	-5%	-19%
Cc1ccc(S(=O)(=O)N2CC3(O)CN(C(=O)OC(C)C)N(C(=O)OC(C)C)CC3(OC(=O)Nc3cccs3)C2)cc1 (stereo not drawn)	-80*	-6%	?	·	-22%
CCN(C(=O)CCS(=O)(=O)c1ccc2c(c1)CCN2C(C)=O)c1cccc(C(F)(F)F)c1	·	-12%	i	·	-25%
CC(C)NC(=O)c1ccc2c(c1)N(Cc1ccccc1)C(=O)C(C)(C)O2	-52*	-31%	i	0%	-20%
Cn1cc(CNCc2ccc(OC(F)(F)F)cc2)c(-c2ccc3c(c2)OCCO3)n1	-25	·	?	-1%	-25%
CCN1C(=O)[C@H]2[C@@H](c3ccc(-c4ccc(F)cc4)c(OC)c3)N3CCCC[C@@]3(C(=O)OC)[C@H]2C1=O	-74*	-32%	?	2%	?
O=C(C1CCN(S(=O)(=O)c2cccc3nsnc23)CC1)N1CC=C(c2ccccc2)CC1	8	-15%	i	2%	-7%
COc1ccccc1CNC(=O)c1ccc2nc(CCc3ccccc3)oc2c1	·	·	·	·	-9%
O=c1oc2ccccc2n1CSc1nc2ccccc2s1	32	3%	?	0%	-22%
Cc1ccc(C(=O)NCCOc2cccc(C)c2)cc1	-20	45%	i	4%	1%
Cc1cccc(-n2c(SCC(=O)Nc3ccccc3C)nc3c(oc4ccccc43)c2=O)c1	·	·	·	·	-9%
Cc1ccc2nc(SCC(=O)N3CCOc4ccc(CN5C[C@@H](C)O[C@@H](C)C5)cc4C3)[nH]c2c1	·	·	i	·	·
NC(=O)c1nsc(C(=O)N(CC(=O)NC2CCCC2)c2cccc(C(F)(F)F)c2)c1N	-13	-5%	i	-1%	-4%
CCOC(=O)C(C)(C)N(Cc1ccccc1C)S(=O)(=O)c1ccc(Cl)c([N+](=O)[O-])c1	-97*	-16%	i	0%	-15%
